# Results reported in publication PMC4336329 (PLoS ONE, 2015).
# Among all 310,000 compounds or so, about 14,000 (4.5%) showed an effect of 50% or more. The effect is printed as a negative number. The sample holds strong results, similar compounds and a random draw of the others, so the mix is not that of the screen.
# Biological target: human ether-à-go-go-related gene (hERG) potassium channel (human, UniProt Q12809)
# Assay: primary screen, population patch clamp on CHO cells stably expressing hERG; higher = less effect of the substance
# 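Further: peak tail current of the secondary pulse compared with the same well before compound.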
# Sequence of human ether-à-go-go-related gene (hERG) potassium channel (Q12809 whole entry, looked up): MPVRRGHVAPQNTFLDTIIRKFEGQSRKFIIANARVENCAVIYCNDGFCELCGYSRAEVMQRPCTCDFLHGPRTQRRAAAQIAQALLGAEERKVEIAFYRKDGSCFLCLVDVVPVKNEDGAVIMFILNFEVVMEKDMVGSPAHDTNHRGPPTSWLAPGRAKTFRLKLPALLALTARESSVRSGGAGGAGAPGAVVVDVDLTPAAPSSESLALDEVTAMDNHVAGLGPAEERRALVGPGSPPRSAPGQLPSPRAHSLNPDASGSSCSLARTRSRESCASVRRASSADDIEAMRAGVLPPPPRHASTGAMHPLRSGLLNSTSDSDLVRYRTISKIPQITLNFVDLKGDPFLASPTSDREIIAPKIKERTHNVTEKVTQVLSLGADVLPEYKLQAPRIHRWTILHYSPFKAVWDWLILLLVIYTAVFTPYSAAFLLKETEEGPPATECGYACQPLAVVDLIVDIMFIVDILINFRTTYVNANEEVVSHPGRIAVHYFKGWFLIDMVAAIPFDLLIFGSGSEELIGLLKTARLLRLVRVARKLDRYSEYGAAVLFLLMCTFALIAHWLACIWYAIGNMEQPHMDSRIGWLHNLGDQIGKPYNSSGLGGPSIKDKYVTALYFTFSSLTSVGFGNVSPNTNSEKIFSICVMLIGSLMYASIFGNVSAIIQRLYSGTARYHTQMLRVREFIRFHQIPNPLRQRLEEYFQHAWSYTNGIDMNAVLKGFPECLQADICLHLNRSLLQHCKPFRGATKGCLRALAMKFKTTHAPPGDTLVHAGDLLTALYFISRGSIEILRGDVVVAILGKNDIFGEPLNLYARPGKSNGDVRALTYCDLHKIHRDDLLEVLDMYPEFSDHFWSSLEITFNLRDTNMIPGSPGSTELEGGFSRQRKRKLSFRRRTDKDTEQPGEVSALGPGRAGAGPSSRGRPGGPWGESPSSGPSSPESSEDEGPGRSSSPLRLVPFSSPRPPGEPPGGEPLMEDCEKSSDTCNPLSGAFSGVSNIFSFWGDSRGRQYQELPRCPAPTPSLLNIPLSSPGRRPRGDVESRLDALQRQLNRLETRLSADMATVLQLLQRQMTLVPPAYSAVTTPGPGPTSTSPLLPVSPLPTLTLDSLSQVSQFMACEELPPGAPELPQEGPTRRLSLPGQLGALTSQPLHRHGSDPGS
row,SMILES,"hERG current change (%, negative = inhibition) at 10uM [%]"
1,O=C(CCN1C(=O)COc2ccccc21)NCCCN1CCN(c2ccccc2F)CC1,-42.7
2,O=c1cnc2ccccc2n1Cc1ccc(Br)cc1,0.175
3,Cc1ccccc1NC(=O)COc1ccc(Br)cc1CNCCCO.Cl,-15.6
4,CCOc1ccc(S(=O)(=O)NC(Cc2cnc[nH]2)C(=O)O)cc1 (centres unmarked),18.5
5,COCC(=O)NCCNc1nc2ccc(C)cc2cc1C,-24.9
6,Cc1cc2cc(CCNC(=O)c3ccc(S(=O)(=O)N4CCOCC4)cc3)c(=O)[nH]c2cc1C,6.3
7,Cc1ccc(CNC(=O)CN(c2cccc([N+](=O)[O-])c2)S(C)(=O)=O)cc1,0.796
8,O=C(C1CCCCC1)N1CCC(O)(c2ccc(Cl)cc2)CC1,-10.7
9,Cc1ccc(SCC(=O)OCC(=O)NCc2cccs2)cc1,5.8
10,COc1ccccc1CNC(=O)CCS(=O)(=O)c1ccc2c(c1)CC(C)N2C(=O)C1CC1 (centres unmarked),15
11,CCCN(CCC)CCCNC(=O)C1CCC(CNS(=O)(=O)c2cccc3nsnc23)CC1 (centres unmarked),-10.1
12,CCCCNCCOCCOc1ccc(Cl)cc1Br.O=C(O)C(=O)O,-57.9
13,CN(C)Cc1ccccc1Sc1ccccc1Br,-36.5
14,COC(=O)c1cccc(NC(=O)c2cnn(C)c2)c1,15.9
15,O=C1C(NS(=O)(=O)c2ccc(Br)cc2)=C(N2CCCCC2)C(=O)c2ccccc21,-33.1
16,O=C(CN1C(=O)c2ccccc2C1=O)NCCOc1ccccc1,-2.09
17,Cc1ccc(C(=O)NC(=S)N2CCN(c3ccc([N+](=O)[O-])cc3)CC2)cc1,-15.6
18,CCCN1CCN(C(=O)c2cccc3c2C(=O)N(CCOC)C3)CC1,13
19,CC(=O)Nc1ccc(C(=O)OC2CCOC2=O)cc1 (centres unmarked),12.5
20,CC(=O)NC(Cc1ccc(F)cc1)C(=O)O (centres unmarked),-24.1
21,CC(=O)N1CCN(c2ccccc2NC(=O)COc2ccccc2C)CC1,-14

row,SMILES,"hERG current change (%, negative = inhibition) at 10uM [%]"
1,COc1ccc2cc(C(=O)NCc3ccccc3CN3CCCC3)ccc2c1,-68.2
2,O=C(Nc1ccccn1)C1CCCN(c2ncnc3c2nc2n3CCCCC2)C1 (centres unmarked),-34.8
3,COc1ccc2c(c1)c(C(=O)CN1CCN(C)CC1)c(C)n2Cc1ccccc1,-35
4,CC1CN(C(c2cccs2)c2sc3ncnn3c2O)CC(C)O1 (centres unmarked),19.5
5,CC(C)Cc1nnc(NC(=O)CCC(=O)N2CCC(C)CC2)s1,0.442
6,Nn1c(Cc2cccc3ccccc23)nnc1SCC(=O)N1CC(=O)Nc2ccccc21,7.01
7,O=C1/C(=C\c2ccccc2)C2OCC=C3CN4CCC56c7ccccc7N1C5C2C3CC46 (centres unmarked),-53.4
8,CCOC(=O)c1c(C)n(C)c2ccc(OCC(O)CNC(CC)CO)cc12 (centres unmarked),-7.11
9,Cc1cc(C)nc(N2CCC(C(=O)NCc3ccccc3)CC2)n1,3.44
10,Cn1c(=O)c(=O)n(C)c2cc(S(=O)(=O)CCC(=O)NCc3ccccc3)ccc21,20
11,O=C(CN1C(=O)c2ccccc2C1=O)Nc1cccc(S(=O)(=O)Nc2ccccc2Cl)c1,19.9
12,Cc1ccc(C(=O)N/C(=C/c2cccs2)C(=O)N2CCCCC2)cc1,-35.4
13,Cc1ccc(NC(=O)[C@H](NC(=O)[C@@H]2Cc3ccccc3CN2)c2ccccc2)cc1C,-37.9
14,N=c1c2c3c(sc2ncn1Cc1ccco1)CCCCC3,-62
15,Cc1[nH]n(-c2ccccc2)c(=O)c1CCO,13.7
16,CC(=O)N(Cc1ccc(Br)cc1)c1cccc(C)c1C,3.64
17,O=C(c1ccc(NC(=O)C2(c3ccccc3)CCOCC2)cc1)N1CCOCC1,9.8
18,COC(=O)c1ccc(-c2noc(CN(Cc3ccccn3)CC3CCCO3)n2)cc1 (centres unmarked),-75
19,CCCCn1c(SCc2ccccn2)nc2c1c(=O)n(C)c(=O)n2C,-8.02
20,CCNC(=S)N1CCN(Cc2ccccc2)CC1.O=C(O)C(=O)O,-59.9
